PubChem BioAssay (NCATS)
Where “and” joins values, the source holds several entries; their conditions need not be identical. Identical values can stand only once. Inconclusive results are not listed. Calls of active or inactive are those of the source. The call rests on the fitted dose curve; in most records, active means well fitted inhibition curve with a large enough effect; inconclusive means small, poorly fitted or top-dose-only effect; inactive means flat fitted curve, though single readings scatter.

Columns and labels:
Experiment in all cases: Cytotoxic Profiling of Annotated Libraries Using Quantitative High-Throughput Screening (AID 1296008); further: nearly all actives have a fitted effect of over 60% in size
Details in all cases: Five cell lines viability, CellTiter-Glo ATP luminescence, 48-72 h; max response: stronger effect = lower value
CRL-7250 = system: CRL-7250
Outline: (§1)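 Cytotoxicity was measured as CellTiter-Glo ATP luminescence, read after 10 min at room temperature. Compound treatment of the cells lasted 48 or 72 hr at 37 degrees Celsius in a qHTS format.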

HaCat = system: HaCat
Outline: as §1

KB-3-1 = system: KB-3-1
Outline: as §1

NIH3T3 = system: NIH3T3
Outline: as §1

Measured: max response
On the % scale 0 is the no-effect control and ±100 the full control effect.

CC1(C=O)CCCC2(C)C1CCC13CC(CO)C(CCC12)C3 (centres undefined)
inactive: CRL-7250 | HaCat 3.29% | KB-3-1 7.38% | NIH3T3 -4.47%

C=C(C)C(=O)O[C@H]1[C@H]2C(=C)C(=O)O[C@@H]2/C=C(\CO)CC/C=C(/C=O)[C@@H]1O
inactive: CRL-7250 -17.3% | HaCat -13.6% | KB-3-1 | NIH3T3 -6.9%

CC1=C(C(=O)OC2CCCCC2)C(c2ccc([N+](=O)[O-])cc2)C2=C(CC(C)(C)CC2=O)N1 (centres undefined)
inactive: CRL-7250 1.32% | HaCat -9.38% | KB-3-1 -12% | NIH3T3 -3.56%

O=[N+]([O-])c1cn2c(n1)OC[C@@H](OCc1ccc(-c3ccc(OC(F)(F)F)cc3)nc1)C2
inactive: CRL-7250 2.36% | HaCat -7.6% | KB-3-1 -0.53% | NIH3T3 -0.0728%

COc1ccccc1-c1ccc(-c2cn(C(=O)N3CCCCC3Cc3ccccc3)nn2)cc1 (centres undefined)
inactive: CRL-7250 | HaCat -29.9% | KB-3-1 1.87% | NIH3T3

O=C(NCCCc1ccccc1)C1CCC(CNS(=O)(=O)c2cccc3nsnc23)CC1 (centres undefined)
inactive: CRL-7250 -1.65% | HaCat -4.58% | KB-3-1 -11.8% | NIH3T3 -18.1%

Cn1cc(C2=C(c3coc4ccccc34)C(=O)NC2=O)c2cc(Br)ccc21
inactive: CRL-7250 2.54% | HaCat 3.32% | KB-3-1 | NIH3T3

COc1ccc(CNCc2cccc3ccccc23)cc1
inactive: CRL-7250 | HaCat -12.6% | KB-3-1 3.07% | NIH3T3 -4.32%

Cc1c(C(=O)NCc2cccnc2)nn(-c2ccc(Cl)cc2Cl)c1-c1ccc(Cl)cc1
inactive: CRL-7250 | HaCat -13.1% | KB-3-1 -24% | NIH3T3 -4.76%

C=CC1(C)CC(O)C(C(=C)C(=O)OC)C(O)C1C(=C)CO (centres undefined)
inactive: CRL-7250 -28% | HaCat -2.8% | KB-3-1 0.16% | NIH3T3 -4.78%

O=C(Nc1ccccc1C(=O)NC1CCCCNC1=O)c1cc2ccccc2s1 (centres undefined)
inactive: CRL-7250 | HaCat 4.7% | KB-3-1 -2.87% | NIH3T3 4.3%

CC1(C)CC[C@]23CO[C@@]4(CCC5[C@@]6(C)CC[C@H](O[C@@H]7OC[C@H](O[C@@H]8O[C@H](CO)[C@@H](O)[C@H](O)[C@H]8O[C@@H]8OC[C@@H](O)[C@H](O)[C@H]8O)[C@H](O)[C@H]7O)[C@@](C)(CO)C6CC[C@@]5(C)[C@]4(C)CC2=O)[C@@H]3C1 (some centres undefined)
inactive: CRL-7250 -12.4% | HaCat 2.87% | KB-3-1 | NIH3T3 -14.1%

O=C(NCCCNC(=O)c1ccc[nH]c1=O)c1cc(-c2ccccc2)on1
inactive: CRL-7250 -21.2% | HaCat -1.65% | KB-3-1 -25.1% | NIH3T3 2.72%

COc1ccccc1N1CCN(CC(C(=O)NC(C)(C)C)c2ccccc2)CC1 (centres undefined)
inactive: CRL-7250 | HaCat -3.82% | KB-3-1 7.33% | NIH3T3

C/C=C(\C)C(=O)OC1C(C)C2(O)C(C=C(CO)CC3(O)C(=O)C(C)=CC32)C2C(C)(C)C12OC(=O)C(C)C (centres undefined)
inactive: CRL-7250 -36% | HaCat -1.92% | KB-3-1 -0.0958% | NIH3T3 1.03%

CC(C)c1noc(C2CCN(c3ncnc(Nc4ccc(S(C)(=O)=O)cc4F)c3[N+](=O)[O-])CC2)n1
inactive: CRL-7250 -0.282% | HaCat 1.98% | KB-3-1 -4.1% | NIH3T3 -23.4%

C=C1CCN([C@H](C)[C@](O)(Cn2cncn2)c2ccc(F)cc2F)CC1
inactive: CRL-7250 -7.35% | HaCat -11.9% | KB-3-1 -0.073% | NIH3T3

O=C(N[C@H]1CCC[C@H](CO)C1)C1CCN(c2nc3cc(Cl)c(-c4ccc(Cl)cc4)cc3o2)CC1
inactive: CRL-7250 -0.419% | HaCat -4.31% | KB-3-1 -14.3% | NIH3T3 0.931%

CCC[C@@]1(CCc2ccccc2)CC(O)=C([C@H](CC)c2cccc(NS(=O)(=O)c3ccc(C(F)(F)F)cn3)c2)C(=O)O1
inactive: CRL-7250 | HaCat 2.03% | KB-3-1 -13.2% and -6.18% | NIH3T3

CC(C)c1ccc(NC(=O)Cn2cnc3c2c(=O)n(C)c(=O)n3C)cc1
inactive: CRL-7250 | HaCat -14.6% | KB-3-1 2.05% | NIH3T3 -6.55%

COc1ccc(Sc2ccc(NC(=O)c3ccccc3Cl)cc2C#N)cc1
inactive: CRL-7250 -14.2% | HaCat -11.3% | KB-3-1 -1.86% | NIH3T3 -6.24%
